Our source for the largest response in the series, negative = inhibition and Potency values is PubChem BioAssay AID1490 (National Center for Advancing Translational Sciences (NCATS), 2009).

Several values for one entry are separate records, joined by “and”; a condition that tells them apart may be missing. Identical values can stand only once. Among all 310,000 compounds or so, about 11,000 (3.5%) were called active. Inconclusive results (about 4%) are left out. Many of the other results were omitted from the sample, so actives are more common in it than they were. A number with no mark means an inactive call. The call rests on the fitted dose curve; in most records, active means well fitted inhibition curve with a large enough effect; inconclusive means small, poorly fitted or top-dose-only effect, or another doubt; inactive means no such curve, though single readings can be large or run the other way.
Potency means the concentration at half of the fitted maximal effect.

The target of the assay is 4'-phosphopantetheinyl transferase ffp (Bacillus subtilis) (UniProt Q9F4F7). Kind of assay: qHTS Assay for Inhibitors of Bacillus subtilis Sfp phosphopantetheinyl transferase (PPTase).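 Further: the enzyme is Sfp with the accession as filed and its product quenches rhodamine fluorescence.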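 On largest response in the series, negative = inhibition: 0% = enzyme reaction without inhibitor and -100% = no enzyme wells.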 As to conditions: Biochemical Sfp PPTase activity. The gist of the method: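 With Hepes-Na pH 7.6 buffer containing 10 mM MgCl2, Sfp (15 nM) modified BHQ-2-YbbR (12.5 uM) using rhodamine-CoA (5 uM). Two reads 30 minutes apart at 525/598 nm yielded each well's rate.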
A general note: Quantitative high-throughput screening tests each substance at several concentrations.
As to `Cc1ccc(-c2nn(-c3ccccc3)cc2/C=C/C(=O)Nc2cccc(S(N)(=O)=O)c2)cc1`, the largest response in the series, negative = inhibition is 12.2%.

As to `CC1(C)CCc2nc(SCc3ccccc3)c(C#N)cc2C1`, the largest response in the series, negative = inhibition is -5.3%.

With `NC(=O)C1CC(=O)N(c2ccc(OCC(=O)NCc3ccccc3)cc2)C1` (stereo not given), the largest response in the series, negative = inhibition was 23.9%.

As for `CCn1cc(C(=O)NCC2CCCO2)c(=O)c2cc(S(=O)(=O)N3CCCCC3)ccc21` (stereo not given), the largest response in the series, negative = inhibition was 4.08%.

For the compound `C=CCn1c(C)cc(C2=NNC(=NCC)SC2)c1C`, the Potency is 56.2 µM (active).

Turning to `COC(=O)c1ccc(OC(=O)c2cnccn2)cc1`, the largest response in the series, negative = inhibition is -8.15%.

Regarding `Nc1ncn(C2OC(CO)C(O)C2O)c(=O)n1` (stereo not given), the largest response in the series, negative = inhibition is 21.6%.

As for `O=C(Nc1ccncc1)Nc1ccc(F)cc1`, the largest response in the series, negative = inhibition was 14.5%.

As to `CN(C(=O)CCN1C(=O)/C(=C/c2ccccc2F)SC1=S)C1CCS(=O)(=O)C1` (stereo not given), the largest response in the series, negative = inhibition is 1.57%.

For the compound `COc1cccc(OCc2nnc3n2N=C(c2ccccc2)C(CC(=O)O)S3)c1` (stereo not given), the largest response in the series, negative = inhibition was 13.2%.

Turning to `CCC(NC(=O)c1ccccc1NC(=O)c1ccccc1)C(=O)NNC(=O)CSc1nc2ccccc2o1` (stereo not given), the largest response in the series, negative = inhibition was -1.67%.

Consider `O=C(Nc1ccnn1C1CCN(Cc2cccc(OCCO)c2)CC1)C1CCCC1`, for which the largest response in the series, negative = inhibition is -0.971%.

For the compound `OCCN1CCN(C(=S)c2ccc(-c3ccccc3)cc2)CC1`, the Potency is 7.08 µM (active).

With `COc1ccc(/C=C(/NC(=O)c2ccccc2)C(=O)Nc2cccc(C(=O)O)c2)cc1`, the largest response in the series, negative = inhibition was 2.19%.

`CC(C)(C)c1nnc(NC(=O)C2c3ccccc3Oc3ccccc32)s1`: the Potency is 2.82 µM (active).

`C[C@H](NC(=O)C1CC(=O)N(c2ccc3c(c2)OCO3)C1)C(=O)NCc1ccco1` (stereo not given in full): the largest response in the series, negative = inhibition was 4.65%.

In the case of `Cc1cc2[nH]ncc2cc1NC(=S)NC(=O)c1ccccc1`, the largest response in the series, negative = inhibition is 1.08%.

For the compound `CCOC(=O)C1=C(C(=O)OCC)C(C(=O)OCC)N(S(=O)(=O)C(F)(F)F)c2ccccc21` (stereo not given), the largest response in the series, negative = inhibition was 6.6%.

As for `O=C(O)CSc1nnc(-c2ccc3c(c2)OCO3)n1-c1ccccc1`, the largest response in the series, negative = inhibition is 30.8%.

`O=C(CSc1ccc(-c2ccco2)nn1)NCc1ccc2c(c1)OCO2`: the Potency was 50.1 µM (active).

For the compound `Cc1nn2c(=O)cc(COC(=O)c3ccc(NC(=O)C(C)(C)C)cc3)nc2s1`, the largest response in the series, negative = inhibition was 18.9%.

As for `CC1(C)OC2CO[C@]3(COS(N)(=O)=O)OC(C)(C)OC3C2O1` (stereo not given in full), the largest response in the series, negative = inhibition was 20.4%.

Regarding `c1ccc(COc2ccccc2CNCc2cccnc2)cc1`, the Potency was 56.2 µM (active).

`COc1cc(CN2CCN(Cc3ccc(C)cc3)CC2)c([N+](=O)[O-])cc1OC`: the Potency is 56.2 µM (active).

Take `C[C@H]1Cc2c(COc3ccccc3)nc3c(c2CO1)CN(C(=O)Nc1cccc(C#N)c1)CC3`: the largest response in the series, negative = inhibition was 13.6%.

For `CC(=O)Nc1ccc(S(=O)(=O)N2N=NC3C2C2CC4C3(CN(C(=O)OC(C)(C)C)S4(=O)=O)O2)cc1` (stereo not given), the largest response in the series, negative = inhibition was 11.6%.

As to `COC(=O)c1ccc(OCC(=O)NC(C)(C)C)cc1`, the largest response in the series, negative = inhibition was -10.7%.

As to `O=C(COc1nsnc1N1CCOCC1)Nc1ccccc1Cl`, the largest response in the series, negative = inhibition was 10.1%.

For the compound `COc1cccc(NC(=O)CN(C)C(=O)c2ccccc2CCc2ccccc2)c1`, the largest response in the series, negative = inhibition is 4.61%.

Consider `COC(=O)c1[nH]c2cccc(C)c2c1NC(=O)CN1CCCc2ccccc21`, for which the largest response in the series, negative = inhibition is -4.7%.

With `COc1ccc(-n2ncc3c2CC(C)(C)CC3NC(=O)CCc2c(C)nn(C)c2C)cc1` (stereo not given), the largest response in the series, negative = inhibition was 11.2%.

In the case of `Cc1ccc(C(C)(C)C)c(OCCCCN2CCCC2)c1`, the largest response in the series, negative = inhibition is -28.7%.

Regarding `COc1ccc(-n2cc(-c3ccccc3)c3c(=S)nc[nH]c32)cc1`, the largest response in the series, negative = inhibition was 7.93%.

Turning to `COc1ccc(N2C(=O)C3C(C2=O)C(C(=O)c2ccccc2)N2CCCC32)cc1` (stereo not given), the Potency is 50.1 µM (active).

With `O=S(=O)(c1ccc(NC(=S)NN=C(C2CC2)C2CC2)cc1)N1CCOCC1`, the Potency was 44.7 µM (active).

For `Nc1ccccc1SCc1cc([N+](=O)[O-])cc2c1OCOC2`, the largest response in the series, negative = inhibition is -29.9%.

For `CCOC(=O)c1sc(=S)n(-c2cccc(OC)c2)c1N`, the Potency is 39.8 µM (active).

For the compound `Cn1c(-c2ccco2)nc2cc3ccccc3cc21`, the Potency was 56.2 µM (active).

In the case of `COc1ccc(CNC(=O)CN(c2ccc(OC)c(Cl)c2)S(=O)(=O)c2ccc(C)cc2)cc1`, the largest response in the series, negative = inhibition was 17.9%.

For the compound `N#Cc1cc([N+](=O)[O-])ccc1NCC1CCCO1` (stereo not given), the largest response in the series, negative = inhibition was 13.1%.

On to `CCc1c(C)nc(N)n2c(SCC(=O)NC3CCCCC3)nnc12`, for which the largest response in the series, negative = inhibition is 11.3%.

Take `Cc1ccc2occ(/C=N/NC(=O)c3ccccc3C)c(=O)c2c1`: the largest response in the series, negative = inhibition was 18.5%.

For `O=C(CN1CCN(c2ccccc2)CC1)Nc1ccc(F)cc1`, the largest response in the series, negative = inhibition was 7.85%.

Regarding `O=C(NCc1ccccc1)C(c1ccco1)N(C(=O)c1csnn1)c1ccccc1F` (stereo not given), the largest response in the series, negative = inhibition is 11.4%.

Regarding `O=C(NCc1ccccn1)[C@]1(C(F)(F)F)C[C@H](CCc2ccccc2)CCCO1`, the largest response in the series, negative = inhibition is -24.4%.

For `CCOC(=O)N1CC=C2C(C#N)=C(N)C(C#N)(C#N)[C@H](c3cccs3)[C@H]2C1`, the largest response in the series, negative = inhibition was -5.72%.

On to `Cn1c(CNC(=O)c2ccccc2F)nnc1SCc1ccc(F)cc1`, for which the largest response in the series, negative = inhibition was -14.5%.

Consider `CC1CC(C)CN(C(=O)CCNC(=O)Cn2cnc3ccccc3c2=O)C1` (stereo not given), for which the largest response in the series, negative = inhibition was -7.35%.

On to `Cc1ccc(S(=O)(=O)N2CCC(C(=O)NCC3CCCO3)CC2)cc1` (stereo not given), for which the largest response in the series, negative = inhibition was 21.8%.

Take `COc1cc(S(=O)(=O)N2CCN=C2c2ccccc2)ccc1Cl`: the largest response in the series, negative = inhibition is 14%.

Regarding `Cc1ccc(CNC(=O)[C@@H](NC(=O)Cc2ccccc2)C(C)C)cc1`, the largest response in the series, negative = inhibition is 19.7%.

Turning to `COc1cc(-c2nn3c(-c4cccc(C)c4)nnc3s2)cc(OC)c1OC`, the largest response in the series, negative = inhibition is 10.2%.

Turning to `CC(=O)N1CCN(c2ccccc2NC(=S)NC(=O)c2cc3ccccc3o2)CC1`, the largest response in the series, negative = inhibition was 7.22%.

With `Cc1ccc(-c2ccc(/C=N/NC(=O)CN3CCOCC3)o2)cc1[N+](=O)[O-]`, the Potency was 50.1 µM (active).

Turning to `Cc1cc(OC(=O)c2ccc(OC(C)C)cc2)c([N+](=O)[O-])c(=O)[nH]1`, the largest response in the series, negative = inhibition is 16.6%.

For the compound `CC(C)c1ccc(N2CCN(C(=O)c3ccccc3NC(=O)/C=C(\C(=O)O)c3ccccc3)CC2)cc1`, the Potency is 56.2 µM (active).

With `O=C(CCn1nnc2ccccc21)OCC(=O)c1ccc([N+](=O)[O-])cc1`, the largest response in the series, negative = inhibition was 30.5%.

For the compound `COc1ccc(CCCOC(Cn2ccnc2)c2ccc(OC)cc2)cc1` (stereo not given), the largest response in the series, negative = inhibition was 10.3% and -14.1%.

For the compound `CCCCn1c(SCC(=O)NCC2CCCO2)nc2ccc(N3CCOCC3)cc2c1=O` (stereo not given), the Potency was 39.8 µM (active).

`Cc1c(C)c(C)c2[nH]c(=S)[nH]c2c1C`: the largest response in the series, negative = inhibition was 7.86%.

Take `COc1ccccc1NC(=O)CSc1nc2sc3c(c2c(=O)n1-c1ccccc1)CCN(C)C3`: the largest response in the series, negative = inhibition was -13.2%.

For `COC(=O)CNC(=O)c1cc(-c2ccncc2)nc2ccccc12`, the largest response in the series, negative = inhibition is 8.93%.

Turning to `CCC(C)NC(=O)c1ccccc1NC(=O)c1ccccc1N(C)S(C)(=O)=O` (stereo not given), the largest response in the series, negative = inhibition was 17.5%.

Take `O=C(CN1CCCC1)Nc1sc2c(c1C(=O)Nc1ccccc1)CCCC2`: the largest response in the series, negative = inhibition was -1.37%.

For `CC(C)(C)C(=O)/C(C#N)=C/c1ccc(O)cc1`, the largest response in the series, negative = inhibition was 8.9%.

`Cc1ccc(N/C=C/C(=O)c2ccccc2)cc1C`: the largest response in the series, negative = inhibition was -6.7%.

In the case of `CC1(C)CC(CC(=O)O)C(=O)O1` (stereo not given), the largest response in the series, negative = inhibition was -8.59%.

For `Fc1ccc(OCc2nn3c(Cn4nnc5ccccc54)nnc3s2)cc1`, the Potency was 15.8 µM (active).

For `Cn1sc(=O)c2cc(S(=O)(=O)NC3CC3)ccc21`, the Potency was 11.2 µM (active).

Regarding `O=C(NCc1ccc(Cl)cc1)c1cc2c(nc3sccn32)s1`, the Potency is 50.1 µM (active).

On to `Oc1ccc(Br)cc1/C=N/Nc1ccccn1`, for which the largest response in the series, negative = inhibition was 5.24%.

`O=C(N/N=C/c1ccc(O)c2ccccc12)c1cccnc1`: the largest response in the series, negative = inhibition is 7.11%.

With `COc1ccc(N(Cc2cc3ccc(C)cc3[nH]c2=O)S(=O)(=O)c2ccccc2)cc1`, the largest response in the series, negative = inhibition is 6.39%.

With `CCOc1ccc(-n2c(N)c(C(=O)NCC3CCCO3)sc2=S)cc1` (stereo not given), the Potency is 50.1 µM (active).

In the case of `Cc1cccc(C(=O)OC(C)CN2CCCC2)c1` (stereo not given), the largest response in the series, negative = inhibition was 6.65%.

On to `N#Cc1c(C(F)(F)F)cc(-c2ccc(Cl)cc2)nc1SCC(=O)O`, for which the largest response in the series, negative = inhibition is 7.84%.

For the compound `O=C(NCCS(=O)(=O)N1CCN(c2ccccc2F)CC1)c1ccc(Br)o1`, the largest response in the series, negative = inhibition is 27.4%.

For the compound `COc1ccc(N(C(=O)c2cccnc2)S(=O)(=O)c2ccc(OC)c(OC)c2)cc1`, the largest response in the series, negative = inhibition was 3.04%.

With `COc1ccc(CNC(=O)c2nnn(CC(=O)Nc3cc(C)cc(C)c3)c2N)cc1`, the largest response in the series, negative = inhibition was -8.71%.

Regarding `CC(=O)N1C(=O)/C(=C2\SC(=S)N(NC(=O)c3ccc(O)cc3)C2=O)c2ccccc21`, the Potency was 50.1 µM (active).

Consider `CCN1CCN(c2sc(S(C)(=O)=O)nc2S(=O)(=O)c2ccc(Cl)cc2)CC1`, for which the largest response in the series, negative = inhibition is 14.2%.

Consider `COc1ccc(C2/C(=C(/O)c3ccc(OC(C)C)cc3)C(=O)C(=O)N2CCCN2CCOCC2)cc1` (stereo not given), for which the largest response in the series, negative = inhibition was -22.3%.

Take `Cc1nn(-c2ccccc2)c2c1c(C)c(CCC(=O)NCC1CCCO1)c(=O)n2C` (stereo not given): the largest response in the series, negative = inhibition is 20.2%.

On to `COC(=O)C1=CN(c2ccc(F)c(F)c2)C=C(C(=O)OC)C1c1ccc([N+](=O)[O-])cc1`, for which the largest response in the series, negative = inhibition is -0.236%.

`COc1ccccc1C(=O)Nn1cnnc1`: the largest response in the series, negative = inhibition is 6.61%.

In the case of `CCC(=O)N(Cc1cc2cc(OC)ccc2[nH]c1=O)c1ccccc1C`, the largest response in the series, negative = inhibition was 6.41%.

For the compound `S=c1[nH]nc(NCCc2ccccc2)s1`, the Potency is 22.4 µM (active).

`C=CC1=C2C=C(C3CC3)N(CC(C)C)C=C2C(=O)C(C)(OC(=O)c2ccco2)C1=O` (stereo not given): the largest response in the series, negative = inhibition is 5.15%.

Regarding `COc1ccc(C(CCN2CCOCC2)c2c(OC)cc(OC)c3c2OC(=O)CC3c2ccc(OC)cc2)cc1` (stereo not given), the largest response in the series, negative = inhibition is -11.3%.

For `CCCCN(CC)C(=O)C1CCCN(S(=O)(=O)c2cccc3nsnc23)C1` (stereo not given), the largest response in the series, negative = inhibition was 17.1%.
